Data from the supplement of paper PMC11026393.

Test system: H1299
Test: difference in mean normalized H2B-mRuby nuclear fluorescence intensity relative to DMSO control (normalized intensity difference (DMSO = 0)); higher = stronger increase in transgene reporter fluorescence
Conditions: 24 h
Procedure: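 Cancer cell lines stably expressing H2B-mRuby2 from a lentiviral PGK promoter were treated with each drug for 24 h and imaged on a Leica DMI8 (ex 541-551 / em 565-605 nm). Nuclei were segmented in CellProfiler. The value is the difference in mean per-nucleus normalized H2B-mRuby intensity versus DMSO-treated cells (about 3 repeats x 4 fields). Doxorubicin is itself fluorescent. Dasatinib is in nM.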

Work on `O=C(Nc1ccc2[nH]nc(-c3ccncc3)c2c1)[C@@H]1CCN(CC(=O)N2CCN(c3ccc(-c4ncccn4)cc3)CC2)C1` (concentration unit: uM) yielded a difference (concentration: 0.05) of -0.0926, a difference (concentration: 0.1) of -0.0835 and a difference (concentration: 0.25) of -0.13. It also gave a difference (concentration: 1) of -0.131 and a difference (concentration: 5) of -0.0355.
`COc1cc(Nc2c(C#N)cnc3cc(OCCCN4CCN(C)CC4)c(OC)cc23)c(Cl)cc1Cl` (concentration unit: uM) was tested, and the difference (concentration: 0.25) was -0.202, the difference (concentration: 1) was -0.134 and the difference (concentration: 2.5) was -0.0971. The difference (concentration: 5) was -0.166 and the difference (concentration: 20) was -0.0502.
`Nc1ncn([C@@H]2O[C@H](CO)[C@@H](O)[C@H]2O)c(=O)n1` (concentration unit: uM) was tested, and the difference (concentration: 1) was 0.0691, the difference (concentration: 2.5) was 0.0657 and the difference (concentration: 5) was 0.123. For the same compound, the difference (concentration: 10) was 0.125 and the difference (concentration: 20) was 0.109.
`N#CC[C@H](C1CCCC1)n1cc(-c2ncnc3[nH]ccc23)cn1` (concentration unit: uM) showed a difference (concentration: 1) of 0.0876, a difference (concentration: 2.5) of -0.0462 and a difference (concentration: 5) of -0.0185. It also gave a difference (concentration: 10) of -0.0963 and a difference (concentration: 25) of 0.115.
In the case of `O=C(c1cc(Cc2n[nH]c(=O)c3ccccc23)ccc1F)N1CCN(C(=O)C2CC2)CC1` (concentration unit: uM), the difference (concentration: 1) is reported as -0.0151, the difference (concentration: 2.5) is reported as -0.0147 and the difference (concentration: 5) is reported as 0.0174. It also gave a difference (concentration: 10) of 0.0357 and a difference (concentration: 25) of 0.0633.
Work on `CO[C@H]1/C=C\C=C(/C)C(=O)NC2=CC(=O)C(NCCN(C)C)=C(C[C@@H](C)C[C@H](OC)[C@H](O)[C@@H](C)/C=C(\C)[C@@H]1OC(N)=O)C2=O` (concentration unit: nM) yielded a difference (concentration: 5) of 0.0988, a difference (concentration: 25) of 0.27 and a difference (concentration: 50) of 0.565. For the same compound, the difference (concentration: 100) was 0.538 and the difference (concentration: 500) was 0.571.
For `Cc1[nH]c2ccccc2c1CCNCc1ccc(/C=C/C(=O)NO)cc1` (concentration unit: nM), the difference (concentration: 10) was 0.43, the difference (concentration: 25) was 0.738 and the difference (concentration: 50) was 0.733. For the same compound, the difference (concentration: 100) was 0.864, the difference (concentration: 250) was 0.886 and the difference (concentration: 500) was 0.923.
`CC(=O)O[C@H]1C(=O)[C@@]2(C)[C@H]([C@H](OC(=O)c3ccccc3)[C@]3(O)C[C@H](OC(=O)[C@H](O)[C@@H](NC(=O)c4ccccc4)c4ccccc4)C(C)=C1C3(C)C)[C@]1(OC(C)=O)CO[C@@H]1C[C@@H]2O` (concentration unit: nM) showed a difference (concentration: 10) of -0.0339, a difference (concentration: 25) of -0.0112 and a difference (concentration: 50) of 0.134. The difference (concentration: 100) was 0.374 and the difference (concentration: 1000) was 0.566.
